Pyk2 oligo antag: antagonists of human Pyk2 oligomerization; Q14289; Q293 cells, Pyk2 FERM NanoBiT luminescence; hits give low values; z-score (the deposit names both 25 µM and 10 µM); 0.83% of 99,000 active; AID 1347419;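 active = Z-score of -3 or lower, scaled per plate to the spread of control and sample wells; inactive = z-score above -3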;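 also: negative z-score means lost luminescence so less FERM oligomerization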
Cav3 T inh: inhibitors of human Cav3.2 T-type calcium channel. O95180. Cav3.2-expressing cells, Fluo-4 calcium fluorescence FDSS; hits give low values. B-score at 10 µM. 4% of 100,000 active;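 active = single-dose well whose peak fluorescence ratio is a statistical outlier from its plate by either plate-standardised score or position-corrected B-score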
PostGolgi yeast: growth inhibition of a yeast mutant, post-Golgi transport screen; post-Golgi transport phenotypic cell assay; AID 739; 0.9% of 98,000 active; inhibition, % at 10 µM;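 also: yeast cells grown in 1536-well plates; yeast grown about 18 h at 30C before absorbance read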
PostGolgi ctrl: inhibits growth of the yeast control strain | AID 738 | efflux-deficient yeast background strain, growth absorbance A615, 16 h | inhibition, % at 10 µM | 5% of 98,000 active
The depositor's hits bear a star; . = no result given. Only some compounds are listed: those with a hit (about 8% of all), similar ones and a draw of the others. Rule as the data show it, unless noted: active = inhibition above about 30%; inactive = the rest.

SMILES	Pyk2 oligo antag	Cav3 T inh	PostGolgi yeast	PostGolgi ctrl
CCCC(=O)c1ccc(N2CCN(C(=O)c3ccc(Br)cc3)CC2)c(F)c1	-0.13	0.099	8	0
CCc1ccc2oc(-c3cccc(NC(=O)c4cccnc4)c3)nc2c1	-0.85	0.1	2	74*
CCCOc1ccc(C(=O)NNC(=S)NC(=O)c2cc(-c3ccc(Cl)cc3)nc3ccccc23)cc1	-0.64	-6.7*	-2	10
COc1ccc(Nc2oc(-c3cccs3)nc2C#N)cc1	-0.94	-4.4*	-3	13
CCc1nnc(NC(=O)CN2CCC(O)(c3ccccc3OC)CC2)s1	0.71	0.25	-3	5
O=C1COc2ccc(-c3csc(=Nc4ccc(OC(F)F)cc4)n3CC3CCCO3)cc2N1 (configuration not stated)	-1.1	-1.4	4	21
N#CC1=C(c2ccccc2)/C(=C/c2ccccc2)OC1=O	-1.6	0.99	11	51*
O=C(CSc1c2c(nc3cc(Cl)ccc13)CCCC2)NCc1ccco1	0.04	-2.5	7	16
O=C(Cc1c(F)cccc1Cl)Nc1cccnc1	1.1	0.5	-1	7
Cc1ccc(NC(=O)C2CCN(S(=O)(=O)c3c(C)n[nH]c3C)CC2)nc1	-0.23	0.14	0	35*
C/C(=N\NS(=O)(=O)c1ccc(Cl)cc1)c1ccc(O)cc1	0.67	-0.96	3	6
CCOC(=O)NCc1ccc(Cl)c(Cl)c1	0.25	-1.4	4	36*
CCOc1ccccc1Nc1nc(N2CCCC2)nc(N2CCOCC2)n1	.	-0.15	.	.
Cc1ccc(NC(=O)CSC2=C(C#N)C(c3ccco3)C3=C(CC(C)(C)CC3=O)N2)cc1 (configuration not stated)	-3.4*	-2.8	3	13
COc1nc(NCc2ccco2)nc(NC2CCCCC2)n1	-1.1	-4*	.	.
CC(C)C(c1nnnn1Cc1ccccc1)N1CCN(Cc2ccco2)CC1 (configuration not stated)	0.52	0.2	14	6
Nc1ccc(N2CCN(C(=O)c3ccco3)CC2)cc1	-0.63	0.47	-1	8
Cn1c(NCCCO)nc2c(c1=O)C1(CCCCC1)Cc1ccccc1-2	-0.8	-1.9	8	36*
Cc1sc2ncnc(N3CCC(C)CC3)c2c1C	0.96	-2	.	.
Cc1sc2ncnc(Nc3ccccc3)c2c1C	0.86	-1.1	3	33*
CC(C)C[C@H](NC(=O)OC(C)(C)C)c1nnc(SCC(=O)Nc2ccc(Br)cc2)o1	1	-6.5*	-7	6
CC(C)(C)CN1C(=O)C(=O)NC[C@@H]1Cc1ccc(O)cc1	.	-0.0056	.	.
Cc1ccc2nc3c(cc(C#N)c(=O)n3-c3nccs3)c(=O)n2c1	-0.31	1.3	4	31*
C/C(N)=C(/C#N)C(=O)CSc1nnc(COc2ccccc2Cl)o1	-0.24	2.4	-8	11
CC(C)(C)c1ccc(C(=O)N2CCC(C(=O)NCCC3=CCCCC3)CC2)cc1	2	-5*	2	3
SMILES	Pyk2 oligo antag	Cav3 T inh	PostGolgi yeast	PostGolgi ctrl
CCOC(=O)c1cccc(NC(=O)Cn2cnc3c2c(=O)n(C)c(=O)n3C)c1	3.1	.	11	-2
CCCCn1nnc(NC(=O)Cc2ccc(Cl)cc2)n1	-2	-1.5	2	18
COc1ccccc1NC(=O)Cc1noc(CSc2cc(C)c3ccccc3n2)n1	-0.15	-7*	4	18
CCOC(=O)C(NC(=O)Nc1ncccn1)(Oc1ccccc1)C(F)(F)F (configuration not stated)	0.41	0.32	-1	32*
CC(=O)OCC(=O)NCc1ccc2c(c1)OCO2	0.64	-0.61	-6	30*
CN(C)/C=C(/C#N)C(=O)c1cccc(Oc2ccc(C(C)(C)C)cc2)c1	-1.6	-1.3	3	50*
Cc1nonc1NC(=O)CSc1nnc(-c2ccoc2C)n1-c1cccc(Cl)c1	-0.27	-4.4*	.	.
Cc1cccc(Cn2c(N3CCCCC3C)nc3c2c(=O)[nH]c(=O)n3C)c1 (configuration not stated)	.	-3.8*	1	31*
CCOC(=O)C1=C(c2ccccc2)NC(SC)=C(C#N)C1c1ccco1 (configuration not stated)	-2.5	-1.8	-3	11
CCCCN1CNC(=S)N(c2ccccc2OCC)C1	0.52	.	.	.
Cc1ccccc1C1C(C#N)=C2NC(=O)c3c(sc4c3CCCCC4)N2C2=C1C(=O)CC(C)(C)C2 (configuration not stated)	.	.	11	41*
CCc1ccc2[nH]c(=O)c(CN(Cc3ccc4c(c3)OCO4)C(=O)c3ccco3)cc2c1	.	-3.3*	3	6
CCOC(=O)[C@@H]1[C@H]2COc3ccc(Br)cc3[C@@H]2N2C(=O)N(c3cccc(F)c3)C(=O)[C@]12C	.	-1.7	.	.
Cc1cc(N2C(=O)C(=O)/C(=C(/O)c3ccc(F)cc3)C2c2ccc(Cl)cc2)no1 (configuration not stated)	-1.5	-6.2*	-2	9
COc1ccc(C2C=C(c3ccccc3)Nc3nc(CCCO)nn32)cc1 (configuration not stated)	.	-1.1	-1	5
Cc1ccc(S(=O)(=O)Nc2ccc(Br)cc2C(NCC(=O)O)c2ccccc2)cc1 (configuration not stated)	0.97	.	.	.
C=C(c1ccc(O)cc1)c1ccc(O)cc1	-4.6*	-0.47	-14	9
CC1(C(=O)NCc2cccnc2)CCC(=O)N1Cc1cccs1 (configuration not stated)	.	.	1	7
CSc1nc(N)nc(SCCS(=O)(=O)c2ccc(Cl)cc2)c1C#N	-2	-0.52	2	58*
O=C(NCC1c2ccccc2CCN1C(=O)CN1C(=O)c2ccccc2C1=O)C1CCCCC1 (configuration not stated)	0.92	1	-2	8
CC1CCc2sc(C(=O)NCc3ccc(F)cc3)cc2C1 (configuration not stated)	-0.45	-2	-5	13
O=C(NCCc1c[nH]c2ccccc12)c1cc2sccc2n1Cc1ccccc1	1.4	-5*	7	25
O=c1cc(N2CCN(c3ccccc3)CC2)[nH]c(=O)n1Cc1ccc(F)cc1	.	-6.1*	-2	4
C[C@@H]1NC(=O)[C@H](CCCN=C(N)N)NC(=O)c2cc([N+](=O)[O-])cc(I)c2OCC[C@@H](C(N)=O)NC1=O	.	0.44	.	.
COc1ccccc1CN1C(=O)C2CC=CCC2C1=O (configuration not stated)	0.72	-0.039	-4	5
SMILES	Pyk2 oligo antag	Cav3 T inh	PostGolgi yeast	PostGolgi ctrl
Cc1ccc(N=Nc2c(N)[nH]n3c(=O)c4c(nc23)CCCC4)cc1	.	.	-1	25
CCNC(=O)NC(=O)C(C)Sc1nc2cc(C(=O)OC)ccc2c(=O)n1-c1ccccc1 (configuration not stated)	-1.1	.	8	9
COc1ccc(-c2n[nH]c(C(F)(F)F)c2-c2cc3ccccc3o2)c(O)c1	-1.8	-0.91	104*	102*
Cc1cc(/C=N/n2cnnc2)c(C)n1-c1ccc(Cl)cc1Cl	1	-2.2	2	37*
O=C(NCc1ccccc1)C1CC2CCCC(C1)C2=O (configuration not stated)	-0.14	-0.53	8	-1
COc1ccc(/C=N/OCC(=O)Nn2c(C)nc3ccccc3c2=O)cc1	0.55	.	.	.

Source: PubChem
